Bioassay records (PubChem BioAssay)
HSF1 inh: HSF1 inhibitors in luciferase reporter cells, primary screen, cell-based, NIH3T3, luminescence; NIH3T3-HGL HSE-luciferase, MG132-induced, luminescence 8 h; active compounds read low; activity change, negative = inhibition, % at 7.5 µM (by protocol); actives 0.77% (n = 300,000);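 active = more than half of replicate wells show activity change below -50%, luminescence cut by over half; inconclusive = some wells, but at most half, below -50%; inactive = no replicate well below -50%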;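 also: luciferase reports HSF-1 transcriptional activity via heat shock element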
HSF-1 act: HSF-1 activators, primary screen, NIH3T3-HGL cells, MG132 stress, luminescence, single point; NIH3T3-HGL HSF-1 luciferase reporter, 8 h; 100% = twice DMSO control signal; activation, % at 9 µM; actives 1.7% (n = 300,000); AID 504408, 2011;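 active = mean replicate activation of at least 50% with a set share of replicates each reaching 50%; inconclusive = only one of those two conditions met; inactive = mean below 50% and too few replicates reaching it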
esBAF inh: Bmi1 luciferase reporter increase in mESCs, primary screen, esBAF inhibitor project, mouse ES cells, Bmi1 luciferase knock-in, single point | 24 h; 100% = twice the neutral-well signal | reporter increase, % at 12.5 µM | actives 2% (n = 350,000) | AID 602393, 2012; in the data active = activation above about 40%; inconclusive = no clear call, values can overlap the other calls;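 also: a rise in the Bmi1 reporter signal indicates esBAF inhibition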
Vif inh: HIV Vif self-association inhibitors, primary screen, imaging, HEK293T, single point; HEK293T cells, Vif self-association by quenched fluorescence, 24 h; inhibition, % at 7.49 µM; actives 0.35% (n = 340,000); AID 602346, 2012; in the data active = inhibition above about 50%, passing the limit was not always enough; inconclusive = no clear call, values can overlap the other calls; inactive = below about 31%
Hits are given with their value. This is a sample that favours compounds with a hit; in the whole collection about 3.4% have one here.

For CCCNC(=O)Nc1ccc2c(c1)C(=O)N(C)[C@@H]1CC[C@@H](CC(=O)NC)O[C@@H]1CO2 the results were esBAF inh inactive.
Screening Cn1ccnc1SCC(=O)Nc1ccc(Oc2ccccc2)cc1 returned HSF1 inh inactive, HSF-1 act inactive, esBAF inh 49.8 and Vif inh inactive.
CCNC(=O)Nc1ccc2c(c1)C(=O)N(C)[C@@H]1CC[C@@H](CC(=O)N[C@@H](C)c3ccccc3)O[C@H]1CO2 was read as esBAF inh inactive.
Screening Oc1c(CNc2ccccc2)cc(COCc2ccccc2)c2cccnc12 returned esBAF inh inactive and Vif inh inactive.
For CN1CCN(c2ccc(NC(=S)NC(=O)/C=C/c3ccco3)cc2)CC1 the results were HSF1 inh inactive, HSF-1 act inactive, esBAF inh 45 and Vif inh inactive.
For C=CCN1C(=O)/C(=C/c2ccc(-c3ccc(F)cc3)o2)SC1=S the results were HSF1 inh inactive, HSF-1 act inactive, esBAF inh inactive and Vif inh 82.
For O=C(NC(=O)c1ccc(Cl)cc1)Nc1ccc(-c2cnco2)cc1 the results were HSF1 inh inactive and HSF-1 act inactive.
Cc1noc(C)c1NC(=O)N(C)C[C@H]1Oc2ncc(C#CCN(C)C)cc2C(=O)N([C@H](C)CO)C[C@@H]1C was read as esBAF inh inactive.
Screening COC(=O)c1sc(NC(=O)c2ccoc2C)nc1C returned HSF1 inh inactive, HSF-1 act inactive, esBAF inh 49 and Vif inh inactive.
`C[C@@H]1CCCCO[C@@H](CN(C)S(=O)(=O)c2ccc(F)cc2)[C@H](C)CN([C@H](C)CO)C(=O)c2cc(NC(=O)Nc3ccc4c(c3)OCO4)ccc2O1` gave esBAF inh inactive.
Screening Cc1cc(F)ccc1-c1cc(C(=O)NC2CCCCC2)[nH]n1 returned esBAF inh 62 and Vif inh inactive.
`O=C(/C=N/NC(=O)c1ccccc1Br)c1ccccc1` gave HSF1 inh inactive, HSF-1 act 58.7 and Vif inh inactive.
Cc1cc(-c2sccc2Br)nc(-n2cccc2)n1 was read as HSF1 inh inactive, HSF-1 act 71.6 and Vif inh inactive.
For COc1ccccc1NC(=O)N[C@@H]1CC[C@H](CCNC(=O)c2ccc3c(c2)OCO3)O[C@@H]1CO the results were esBAF inh inactive.
CCCCNC(=S)NNC(=O)c1csc2ccccc12 was read as HSF1 inh inactive, HSF-1 act 131 and Vif inh inactive.
Screening C[C@@H]1CCCCO[C@H](CN(C)S(=O)(=O)c2cn(C)cn2)[C@@H](C)CN([C@H](C)CO)C(=O)c2cc(NS(=O)(=O)c3cccs3)ccc2O1 returned esBAF inh inactive.
Screening Cc1ccc(N(CC(=O)NCc2ccc(F)cc2)C(=O)c2csnn2)c(C)c1 returned HSF1 inh inactive, HSF-1 act inactive and Vif inh inactive.
Screening CCCNC(=O)[C@H]1[C@H](CO)[C@H]2Cn3c(ccc(C4=CCCC4)c3=O)[C@@H]1N2C(=O)CC1CC1 returned esBAF inh inactive.
CCn1cc(CNC(=O)C2CCC(=O)N(Cc3ccc(Cl)cc3)C2)cn1 (centres undefined) was read as HSF1 inh inactive, HSF-1 act inactive, esBAF inh inactive and Vif inh inactive.
CCN(CC(=O)NCc1ccc(F)cc1)C(=O)c1ccc(COc2ccccc2)cc1 was read as HSF1 inh inactive, HSF-1 act inactive, esBAF inh 57 and Vif inh inactive.
N#C/C(=C\c1ccco1)c1nc2ccccc2s1 was read as HSF1 inh inactive and HSF-1 act 80.
For CCCNC(=O)C[C@H]1C[C@H]2c3cc(NC(=O)Nc4ccc(F)cc4)ccc3O[C@H]2[C@H](CO)O1 the results were esBAF inh inactive.
`CC(CCc1ccccc1)NC(=O)COC(=O)c1ccc(S(C)(=O)=O)c([N+](=O)[O-])c1` (centres undefined) gave HSF1 inh -79, HSF-1 act inactive and Vif inh inactive.
`O=C(Cc1ccccc1F)NC1CCCc2ccccc21` (centres undefined) gave HSF1 inh inactive, HSF-1 act inactive, esBAF inh inactive and Vif inh inactive.
CCCCn1c(N)c(Sc2ccc(C)cc2)c(=O)[nH]c1=O was read as HSF1 inh inactive, HSF-1 act inactive, esBAF inh inactive and Vif inh inactive.
Screening O=C(N/N=C/c1cccnc1)c1cccc(Cl)c1 returned HSF1 inh inactive, HSF-1 act inactive, esBAF inh inactive and Vif inh inactive.
Screening Cc1csc(NC(=O)c2ccc3c(=O)n4c(nc3c2)CCCCC4)n1 returned HSF1 inh inactive, HSF-1 act inactive and Vif inh inactive.
`c1ccc(-n2ncc3c(N4CCCCC4)ncnc32)cc1` gave HSF1 inh inactive, HSF-1 act inactive, esBAF inh inactive and Vif inh inactive.
For O=[N+]([O-])c1cccc(-c2ccc3nnc(SCc4ccccn4)n3n2)c1 the results were HSF1 inh inactive, HSF-1 act 62.6 and Vif inh inactive.
Screening C[C@@H]1CN([C@@H](C)CO)C(=O)c2cc(NS(C)(=O)=O)ccc2O[C@@H](C)CCCCO[C@H]1CN(C)S(=O)(=O)c1cccs1 returned esBAF inh inactive.
For CC(C)(C)c1ccc(C(=O)NC(=S)Nn2cnnc2)cc1 the results were HSF1 inh inactive, HSF-1 act inactive, esBAF inh 43.8 and Vif inh inactive.
`O=Cc1ccc(OCc2ccc3ccccc3c2)cc1` gave HSF1 inh inactive, HSF-1 act 60.1, esBAF inh 50.5 and Vif inh inactive.
Screening O=C(Nc1cc(F)ccc1F)N[C@H]1CC[C@H](CC(=O)N2CCc3ccccc3C2)O[C@H]1CO returned esBAF inh inactive.
`Cc1cccc(NC(=O)CC2SC(=O)N(c3ccccc3)C2=O)c1` (centres undefined) gave HSF1 inh inactive, HSF-1 act inactive, esBAF inh inactive and Vif inh inactive.
CCC1CCCCN1S(=O)(=O)c1ccc(NC(=O)c2ccncc2)cc1 (centres undefined) was read as HSF1 inh inactive, HSF-1 act inactive, esBAF inh inactive and Vif inh inactive.
Screening COc1ccc(C(=O)C(=NN)c2ccccc2)cc1 returned esBAF inh 45.
Screening Brc1ccccc1OCCCOc1cccc2cccnc12 returned HSF1 inh inactive, HSF-1 act inactive, esBAF inh 77.3 and Vif inh inactive.
O=C1C(c2cc(=O)c3ccccc3[nH]2)=C(O)c2ccccc21 was read as HSF1 inh inactive, HSF-1 act 65, esBAF inh inactive and Vif inh inactive.
Screening C[C@H](CO)N1C[C@H](C)[C@@H](CN(C)S(=O)(=O)c2cn(C)cn2)OCCCC[C@H](C)Oc2ccc(NC(=O)Nc3cccc4ccccc34)cc2C1=O returned esBAF inh inactive.
`COc1ccc(NC(=O)CNC(=O)Cc2ccccc2)cc1` gave HSF1 inh inactive, HSF-1 act inactive, esBAF inh inactive and Vif inh inactive.
